Hits are enriched below; roughly 13% of the tested compounds scored in any of these assays.
RAM network inh: yeast RAM network inhibition | S. cerevisiae dse1pr::URA3 reporter, 5-FOA growth OD615, 2 d; analog-sensitive cbk1-as2 kinase mutant strain | inhibition, % at 50 µM | hit rate 1.8% among 190,000;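 active = inhibition above a set limit, 3 SD over mean compound inhibition, cut at about 8.4% in these data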;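 also: inhibition rescues growth on 5-FOA so higher OD means more RAM inhibition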
WT yeast gro inh: growth inhibition of WT yeast, mitochondrial fusion screen; mitochondrial fusion phenotypic screen, WT strain; inhibition, % at 10 µM; hit rate 2.1% among 190,000; AID 1362; in the data active = inhibition above about 58%; tested in S. cerevisiae
L major viab: inhibitors of Leishmania major promastigote growth; AID 1063; hit rate 9% among 200,000; inhibition, % at 10 µM; Leishmania major promastigotes, resazurin fluorescence viability; in the data active = inhibition above about 50%;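 also: promastigotes grown with compound for 44 hours at 28 °C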
CHOP inhibitor: inhibitors of CHOP induction in ER stress response; CHO-K1 CHOP-promoter luciferase, tunicamycin-induced, 15-18 h; hit rate 3.8% among 220,000; AID 2732; inhibition, % at 10 µM;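 active = compounds that reduced the stress-induced luciferase reporter signal by more than about 70% of percent inhibition, limit read from the data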
RAM 5-FOA: RAM network inhibitors in efflux-deficient yeast. max inhibition, %. shares compounds with RAM network inh. S. cerevisiae efflux-deficient reporter strain, 5-FOA growth OD615, 2 days. 1,200 tested, under 10 active; call rule not given here
Hits are given with their value; . = inactive; / = no result given.

SMILES | RAM network inh | WT yeast gro inh | L major viab | CHOP inhibitor | RAM 5-FOA
C=CCNC(=O)c1onc(CSc2ccccn2)c1C(=O)NCC=C | / | / | / | . | /
CCN(CC(O)CON=C1c2ccccc2-c2ccccc21)S(=O)(=O)c1ccc(C)cc1 (stereo unspecified) | 15 | . | 100 | . | .
CCCCc1ccc(-c2csc(/C(C#N)=C\c3ccc(C)o3)n2)cc1 | 14 | . | . | . | .
CCC(C)NC(=O)Cn1cc(S(=O)(=O)N2CCN(c3ccccc3F)CC2)c2ccccc2c1=O (stereo unspecified) | . | . | . | . | /
CC(=O)c1ccc(N(C(=O)CS(=O)CC(=O)Nc2ccc(F)cc2)C(C(=O)NC2CCCCC2)c2cccs2)cc1 (stereo unspecified) | 18 | . | . | . | .
CCCn1c(=O)c(C(=O)NCc2ccc(OC)c(OC)c2)c(O)c2ccccc21 | 17.1 | . | . | . | .
CCOC(=O)C1CCCCN1Cc1cccc(F)c1 (stereo unspecified) | . | . | . | . | /
CCCCNS(=O)(=O)c1ccc(NS(=O)(=O)c2c(C)cc(C)cc2C)cc1 | 12 | . | . | . | .
CCCOc1ccc(/C=C/C(=O)Nc2ccc([N+](=O)[O-])cc2)cc1 | 13 | . | . | 95 | .
O=C(CSc1nc2cc(Cl)ccc2s1)N1CCCc2ccccc21 | 11 | . | . | . | .
CSc1nnc2c3ccccc3c3ccccc3c2n1 | 13 | . | . | . | .
CCCCN1C(=O)/C(=C/C=C2\SCCN2C)SC1=S | 13 | . | . | . | .
COc1ccc(/C=N/OCC(=O)NC(c2ccccc2)c2ccccc2)c(OC)c1 | 12 | . | 100 | . | .
C=CCn1c(SCc2csc(C)n2)nc2sc3c(c2c1=O)CCC(C)C3 (stereo unspecified) | 15 | . | . | . | .
CC(CC(=O)c1cccs1)CC(=O)c1cccs1 | . | . | . | . | /
O=C(NC(=S)Nc1ccc(Oc2ccccc2)cc1)c1ccc(Cl)cc1 | 12.0 | . | . | . | .
CCCCCCOC(=O)C(C#N)c1nc2ccccc2nc1N1CCCCC1 (stereo unspecified) | 24 | . | . | . | .
COc1cc(/C=C/c2cc(C(=O)O)c3ccccc3n2)cc(OC)c1O | 12 | . | . | . | .
N#Cc1cc(-c2ccc(Cl)cc2)cnc1Sc1ccc(F)cc1 | 11.5 | . | . | . | .
O=C(CNS(=O)(=O)c1ccccc1)Nc1cccc([N+](=O)[O-])c1 | . | . | . | . | /
CC(C)[C@H]1C=C(C(=O)O)O[C@@H](OCCCCO)C1 | / | / | / | . | /
O=C(c1ccc(CNc2c(N3CCCC3)c(=O)c2=O)cc1)N1CCc2ccccc2C1 | . | . | . | . | /
COc1ccc(Cc2nc(-c3ccc(-n4cccc4)cc3)no2)cc1OC | 12 | . | . | . | .
CCNc1ccc2noc3c2c1C(=O)c1ccccc1-3 | 20 | . | . | . | .
CCOC(=O)c1cnc(-c2ccccc2)nc1N1CC(C)OC(C)C1 (stereo unspecified) | . | . | . | . | /
SMILES | RAM network inh | WT yeast gro inh | L major viab | CHOP inhibitor | RAM 5-FOA
CCCCOc1nc2ccccc2nc1C(C#N)C(=O)NC1CCCCC1 (stereo unspecified) | 12 | . | . | . | .
COc1ccc(CN2CCC(C(=O)N(C)CCc3ccc(OC)c(OC)c3)CC2)c(OC)c1 | . | . | . | . | /
O=c1cc(O)c2c(=O)n(-c3ccccc3)c3c(c2o1)CCCCC3 | . | . | . | . | /
COc1ccccc1-c1ccc(SCc2ccc([N+](=O)[O-])cc2)nn1 | 14 | . | . | . | .
CN1C(=O)/C(=C/c2ccc3c(c2)OCO3)N=C1c1ccccc1 | . | . | . | . | /
CN1CCN(CC(=O)Nc2cc(N(C)C)nc3ccccc23)CC1 | . | . | . | . | /
C=CCNC(=O)/C(C#N)=C/c1ccc(OS(=O)(=O)c2ccc(C)cc2)c(OC)c1 | 15 | . | 92 | . | .
CCCCC(=O)Nc1ccc(C(=O)N2CCC(C(=O)OCC)CC2)cc1 | . | . | . | . | /
O=C(C1CCN(Cc2ccccc2)CC1)N1CCN(C/C=C/c2ccccc2)CC1 | . | . | . | . | /
CCOC(=O)C(=Cc1ccc(OCc2ccc([N+](=O)[O-])cc2)c(OC)c1)C(=O)OCC | 16 | . | . | . | .
COc1ccc(C(=O)COC(=O)C(CCSC)NS(=O)(=O)c2ccc(Cl)cc2)cc1 (stereo unspecified) | 15 | . | . | . | .
COC(=O)C/C=C/[C@@H](C)[C@@H](/C=N/OC[C@@H](C)[C@H](OCc1ccccc1)C(C)C)NS(=O)(=O)c1ccc(C)cc1 | 13 | . | . | . | .
Cc1ccc(OCC(O)Cn2c3ccccc3c3ccccc32)cc1 (stereo unspecified) | 12.0 | . | . | . | .
Cc1ccc(Cn2nnc(C(=O)Nc3cccc(C)c3C)c2N)cc1 | . | . | . | . | /
Cc1ccccc1C(=O)NC(=S)Nc1ccc(Oc2ccc(Cl)cc2)cc1 | 13.1 | . | . | . | .
COc1cc(C(=O)NCC(c2cccnc2)N2CCN(C)CC2)cc(OC)c1OC (stereo unspecified) | . | . | . | . | /
CCCNC(=O)OCC12CC3CC(CC(C3)C1)C2 | . | . | . | . | /
CCC(C)COC(=O)C(C#N)c1nc2ccccc2nc1N1CCCCC1 (stereo unspecified) | 18 | . | . | . | .
CCCCOC(=O)c1ccc(NC(=S)NC(=O)c2c(Cl)cnn2C)cc1 | 16 | . | . | . | .
COc1ccccc1-n1c(COc2ccccc2-c2ccccc2)nnc1SCC(=O)c1c(N)n(C)c(=O)n(C)c1=O | 14.0 | . | . | . | .
c1ccc(Cn2nnnc2C(c2cccnc2)N2CCN(C3CCCCC3)CC2)cc1 (stereo unspecified) | . | . | . | . | /
CCOC(=O)c1cc2occc2n1CC(=O)N1CCCc2ccccc21 | . | . | . | . | /
CCOC(=O)c1cnn(-c2nc(-c3ccc(C)cc3)cs2)c1C(F)(F)F | 12 | . | . | . | .
NC(=O)c1ncc(C(F)(F)F)cc1Oc1cccnc1 | . | . | . | . | /
O=C1c2ccccc2C(=O)N1CCCCN(C(=O)c1ccc(Cl)s1)c1ccc(Cl)cc1 | 12 | . | . | . | .
SMILES | RAM network inh | WT yeast gro inh | L major viab | CHOP inhibitor | RAM 5-FOA
CCOc1ccccc1CNc1ccc(O)cc1 | . | . | . | . | /
O=C(CCn1cccc1)Nc1ccc(OC(F)(F)F)cc1 | . | . | . | . | /
COc1ccc(N/N=C(\C#N)C(N)=O)cc1 | . | . | . | . | /
COC(=O)CCSc1cc([N+](=O)[O-])cc2c1c(C1OCCO1)nn2-c1ccccc1 | 14 | . | . | . | .
CCN1C(=O)c2cccc3c(NC(=O)c4ccc5c(c4)OCCO5)ccc1c23 | . | . | . | . | /
C[C@@H]1NC(=O)c2cc([N+](=O)[O-])cc(I)c2OCC[C@@H](C(N)=O)NC(=O)[C@H](CCC(=O)O)NC1=O | . | . | . | . | /
Oc1ccc(/C=N/NC(=S)Nc2cccnc2)c(O)c1O | / | / | / | . | /
O=C(O)CC1(O)C(=O)N(Cc2ccccc2)c2ccccc21 (stereo unspecified) | . | . | . | . | /
O=C(/C=C/c1cccc([N+](=O)[O-])c1)NCCSCc1cccc(Cl)c1 | 12 | . | . | . | .

Source: PubChem
